In PubChem BioAssay AID588689 (Southern Research Specialized Biocontainment Screening …, 2011):
Out of some 340,000 compounds screened, about 1,000 (0.29%) were called active. Rule as the data show it: inconclusive = inhibition above about 29% without an active follow-up result; inactive = below that. The list is a sample of the results. Entries with a potency or affinity are not part of this list.

Target: Genome polyprotein (Dengue virus type 2 (strain 16681-PDK53)) (UniProt P29991)
Test: flavivirus cap methylation enzyme inhibition – biochemical, confirmation dose response, primary screen (AID 588689)
Conditions: Dengue-2 NS5 methyltransferase capping enzyme assay, at 25 µM, stronger effect = higher value
[1] = measured here: pilot screen replicate inhibition

Chain of Genome polyprotein (Dengue virus type 2 (strain 16681-PDK53)) (P29991 whole entry, looked up): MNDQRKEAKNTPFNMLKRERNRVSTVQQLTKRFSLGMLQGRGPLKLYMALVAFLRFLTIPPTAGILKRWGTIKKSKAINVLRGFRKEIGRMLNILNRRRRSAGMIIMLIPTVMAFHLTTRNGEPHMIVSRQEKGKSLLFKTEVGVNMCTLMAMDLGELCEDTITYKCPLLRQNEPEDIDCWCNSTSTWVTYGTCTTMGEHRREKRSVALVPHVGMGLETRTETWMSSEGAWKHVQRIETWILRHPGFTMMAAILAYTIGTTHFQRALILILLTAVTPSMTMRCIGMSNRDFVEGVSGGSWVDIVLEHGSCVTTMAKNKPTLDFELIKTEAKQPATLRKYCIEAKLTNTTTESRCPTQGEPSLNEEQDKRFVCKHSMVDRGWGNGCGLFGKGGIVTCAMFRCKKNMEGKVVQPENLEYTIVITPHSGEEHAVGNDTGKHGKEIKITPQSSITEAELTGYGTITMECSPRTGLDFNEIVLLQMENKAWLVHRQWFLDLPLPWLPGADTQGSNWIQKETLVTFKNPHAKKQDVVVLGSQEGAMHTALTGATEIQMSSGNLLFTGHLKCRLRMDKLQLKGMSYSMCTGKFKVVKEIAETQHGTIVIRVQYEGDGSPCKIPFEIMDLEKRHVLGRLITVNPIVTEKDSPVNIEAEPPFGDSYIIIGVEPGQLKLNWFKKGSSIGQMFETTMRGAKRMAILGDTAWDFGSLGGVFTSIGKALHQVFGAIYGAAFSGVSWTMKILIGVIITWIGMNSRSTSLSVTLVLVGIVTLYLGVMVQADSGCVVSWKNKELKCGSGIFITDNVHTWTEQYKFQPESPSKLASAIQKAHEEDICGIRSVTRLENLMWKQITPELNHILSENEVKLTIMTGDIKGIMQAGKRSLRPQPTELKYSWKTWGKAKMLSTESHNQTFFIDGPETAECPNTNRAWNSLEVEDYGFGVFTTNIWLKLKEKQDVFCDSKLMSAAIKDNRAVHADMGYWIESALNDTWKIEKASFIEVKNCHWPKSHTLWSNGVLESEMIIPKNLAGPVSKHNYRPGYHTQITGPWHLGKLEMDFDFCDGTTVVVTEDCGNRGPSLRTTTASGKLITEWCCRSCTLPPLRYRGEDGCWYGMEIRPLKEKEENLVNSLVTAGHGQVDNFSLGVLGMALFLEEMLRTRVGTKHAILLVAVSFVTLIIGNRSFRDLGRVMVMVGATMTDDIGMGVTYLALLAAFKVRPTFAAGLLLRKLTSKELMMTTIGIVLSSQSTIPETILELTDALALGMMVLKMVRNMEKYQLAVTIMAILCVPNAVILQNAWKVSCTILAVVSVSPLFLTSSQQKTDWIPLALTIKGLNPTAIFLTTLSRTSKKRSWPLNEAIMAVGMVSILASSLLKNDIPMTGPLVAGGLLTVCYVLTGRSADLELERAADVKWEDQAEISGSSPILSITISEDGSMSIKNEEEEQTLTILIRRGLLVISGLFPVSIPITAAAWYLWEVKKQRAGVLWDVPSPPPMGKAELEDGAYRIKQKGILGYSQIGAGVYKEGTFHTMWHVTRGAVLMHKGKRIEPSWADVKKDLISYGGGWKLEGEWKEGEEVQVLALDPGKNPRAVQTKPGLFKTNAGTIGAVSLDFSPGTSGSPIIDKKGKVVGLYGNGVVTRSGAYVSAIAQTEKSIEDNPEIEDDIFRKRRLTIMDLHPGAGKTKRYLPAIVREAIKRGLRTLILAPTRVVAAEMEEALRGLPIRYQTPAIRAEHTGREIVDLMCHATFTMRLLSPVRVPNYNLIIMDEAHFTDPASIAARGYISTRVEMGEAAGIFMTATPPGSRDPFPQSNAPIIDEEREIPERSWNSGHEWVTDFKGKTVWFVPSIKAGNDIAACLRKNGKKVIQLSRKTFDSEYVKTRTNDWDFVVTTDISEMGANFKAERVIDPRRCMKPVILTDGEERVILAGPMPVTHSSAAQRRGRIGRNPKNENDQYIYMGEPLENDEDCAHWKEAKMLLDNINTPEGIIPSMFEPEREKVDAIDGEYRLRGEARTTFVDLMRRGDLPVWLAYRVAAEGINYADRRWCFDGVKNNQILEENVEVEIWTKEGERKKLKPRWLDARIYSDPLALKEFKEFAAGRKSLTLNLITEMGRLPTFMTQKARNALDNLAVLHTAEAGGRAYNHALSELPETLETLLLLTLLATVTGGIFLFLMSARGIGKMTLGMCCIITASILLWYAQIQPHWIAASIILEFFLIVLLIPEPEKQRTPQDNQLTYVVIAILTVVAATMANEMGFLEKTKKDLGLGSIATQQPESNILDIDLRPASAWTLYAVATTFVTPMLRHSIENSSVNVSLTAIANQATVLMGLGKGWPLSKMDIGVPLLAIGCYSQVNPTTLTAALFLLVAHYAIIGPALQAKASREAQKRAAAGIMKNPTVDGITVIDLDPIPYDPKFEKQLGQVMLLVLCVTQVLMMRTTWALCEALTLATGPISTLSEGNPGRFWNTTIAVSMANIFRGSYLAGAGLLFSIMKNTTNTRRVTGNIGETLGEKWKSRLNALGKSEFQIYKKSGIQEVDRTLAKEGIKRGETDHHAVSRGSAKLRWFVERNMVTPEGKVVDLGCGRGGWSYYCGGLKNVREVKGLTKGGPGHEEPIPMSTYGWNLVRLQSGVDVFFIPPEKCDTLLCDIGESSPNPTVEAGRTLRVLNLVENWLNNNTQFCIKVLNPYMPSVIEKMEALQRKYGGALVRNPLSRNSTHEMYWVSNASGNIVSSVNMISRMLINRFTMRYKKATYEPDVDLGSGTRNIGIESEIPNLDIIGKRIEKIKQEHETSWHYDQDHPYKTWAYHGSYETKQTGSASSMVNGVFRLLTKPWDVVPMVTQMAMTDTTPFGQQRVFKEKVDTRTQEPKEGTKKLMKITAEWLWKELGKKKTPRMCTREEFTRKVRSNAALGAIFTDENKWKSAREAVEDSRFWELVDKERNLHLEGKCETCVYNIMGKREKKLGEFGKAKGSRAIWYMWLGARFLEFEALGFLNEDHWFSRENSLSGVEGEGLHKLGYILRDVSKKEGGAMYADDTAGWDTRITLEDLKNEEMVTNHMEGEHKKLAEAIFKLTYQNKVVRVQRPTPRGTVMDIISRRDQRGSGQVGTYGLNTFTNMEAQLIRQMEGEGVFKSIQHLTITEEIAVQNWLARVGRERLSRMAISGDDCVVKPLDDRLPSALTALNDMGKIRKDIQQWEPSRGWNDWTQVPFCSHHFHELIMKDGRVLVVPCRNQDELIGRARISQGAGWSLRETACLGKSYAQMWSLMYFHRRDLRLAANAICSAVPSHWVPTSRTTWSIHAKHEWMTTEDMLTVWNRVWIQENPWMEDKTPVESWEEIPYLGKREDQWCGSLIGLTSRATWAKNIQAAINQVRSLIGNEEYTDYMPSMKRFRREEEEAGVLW

| SMILES | inhibition | inhibition [1] |
| --- | --- | --- |
| Cc1ccc(S(=O)(=O)n2cnc3cc([N+](=O)[O-])ccc32)cc1C | 0.8% (inactive) | – |
| Cc1ccc(-n2c(C)nn(Cc3ccc([N+](=O)[O-])cc3)c2=O)cc1 | -7.53% (inactive) | – |
| O=S(=O)(c1ccc(Cl)cc1)N1CCN(CCc2ccncc2)CC1 | -1.66% (inactive) | – |
| Cc1cccc(C(C)C)c1NC(=O)COC(=O)CNS(=O)(=O)c1ccccc1 | 0% (inactive) | – |
| O=C1NC2=C(C(=O)CCC2)C(c2ccc3ncccc3c2)N1 (stereo unspecified) | 0% (inactive) | – |
| C[C@H](CO)N1C[C@H](C)[C@@H](CN(C)C(=O)Nc2cc(F)ccc2F)Oc2ncc(-c3cccc(F)c3)cc2C1=O | 0.58% (inactive) | – |
| O=C1C=C(c2ccc(C(=O)O)cc2)C[C@@H](c2ccc3c(c2)OCO3)C1 | 0.83% (inactive) | – |
| O=C(Cn1c(C(F)(F)F)nc2ccccc21)Nc1ccccc1N1CCOCC1 | 0.69% (inactive) | – |
| Cc1cc(-c2ccco2)n(CC(=O)NCCCc2ccccc2)n1 | -4.87% (inactive) | – |
| COC(=O)c1cccc(CSc2nc(-c3ccccc3)c(C#N)c(=O)[nH]2)c1 | 11.1% (inactive) | – |
| N#Cc1c(-c2ccccc2)nc(SCc2cccc(Cl)c2)[nH]c1=O | 19.5% (inactive) | – |
| O=C(CCC(=O)N1CCCC(Nc2ccccc2)C1)c1ccc(F)cc1 (stereo unspecified) | 2.72% (inactive) | – |
| COCCOC(=O)c1sc2nc[nH]c(=O)c2c1C | -12.3% (inactive) | – |
| Cc1ccc(S(=O)(=O)N2CCN(Cc3cccnc3)CC2)cc1 | 2.57% (inactive) | – |
| CC(=O)Nc1ccc(S(=O)(=O)N(C)CC(=O)OC(C)C(=O)NC2CCCCC2)cc1 (stereo unspecified) | -5.07% (inactive) | – |
| Cc1c(C(c2cccc([N+](=O)[O-])c2O)c2c(C)n(C)n(-c3ccccc3)c2=O)c(=O)n(-c2ccccc2)n1C | -5.62% (inactive) | – |
| COc1ccccc1N=Nc1c(C)[nH]n(-c2ccccc2)c1=O | 1.98% (inactive) | -4.55% |
| COc1cccc(C(C[N+](=O)[O-])c2c(C)[nH]n(-c3ccccc3)c2=O)c1 (stereo unspecified) | 8.91% (inactive) | – |
| Cc1[nH][nH]c(=O)c1[C@@H](c1ccccc1[N+](=O)[O-])C(C#N)C#N | 14.4% (inactive) | – |
| Cc1[nH]n(-c2ccccc2)c(=O)c1C(C[N+](=O)[O-])c1ccccc1Cl (stereo unspecified) | -8.87% (inactive) | – |
| Cc1[nH][nH]c(=O)c1C(c1ccccc1[N+](=O)[O-])C(C#N)C#N (stereo unspecified) | -2.95% (inactive) | – |
| S=C(Nc1ccccc1Cl)NC1CCCCCC1 | -2.33% (inactive) | – |
| Cc1nnc(SCC(=O)Nc2nsc(-c3ccc(Cl)cc3)n2)s1 | 2.61% (inactive) | – |
| CCOc1ccc(S(=O)(=O)N2CCN(S(=O)(=O)c3ccc(C(C)=O)cc3)CC2)cc1 | -2.49% (inactive) | – |
| CC1CN(CCc2ccccc2)C(C)C/C1=N/O (stereo unspecified) | -3.09% (inactive) | – |

| SMILES | inhibition | inhibition [1] |
| --- | --- | --- |
| Cc1c(Cl)cccc1NC(=S)N(Cc1cccnc1)Cc1ccccc1Cl | -4.52% (inactive) | – |
| O=C(NCCS(=O)(=O)NCc1cccs1)c1ccccc1 | 0% (inactive) | – |
| COc1ccc(C(=O)c2ccccc2C(=O)c2ccccc2)cc1 | -0.81% (inactive) | – |
| Cc1cc(/C=C2/C(=O)NN(c3ccccc3)C2=O)c(C)n1-c1cccc(O)c1 | 6.37% (inactive) | – |
| Cc1cc(/C=C2/C(=O)NN(c3ccccc3)C2=O)c(C)n1-c1ccc(O)cc1 | 5.82% (inactive) | – |
| COC(=O)C1=C(C)NC(=O)/C1=C\c1cc(C)n(-c2ccccc2F)c1C | 5.5% (inactive) | – |
| COC(=O)C1=C(C)NC(=O)/C1=C\c1cc(C)n(-c2ccccc2)c1C | 5.15% (inactive) | – |
| Cc1nc(SCC(=O)N2CC(=O)Nc3ccccc32)nc(C)c1C | 2.34% (inactive) | – |
| Cc1ccc(CS(=O)Cc2ccc(C(=O)NCc3ccc4c(c3)OCO4)o2)cc1 (stereo unspecified) | -13.8% (inactive) | – |
| CC1CC(C)CN(S(=O)(=O)c2cccc(C(=O)N3CCN(c4ccc(F)cc4)CC3)c2)C1 (stereo unspecified) | -0.73% (inactive) | – |
| CC(C)NC(=O)C1CCN(C(=O)N(C)C)CC1 | 0.71% (inactive) | – |
| O=C(O)c1ccc(NC(=S)NC(=O)c2ccc(-c3ccc(Br)cc3)o2)cc1 | -8.03% (inactive) | – |
| Cc1c(NC(=S)NC(=O)c2ccc(-c3ccc(Cl)cc3)o2)cccc1C(=O)O | 8.19% (inactive) | – |
| O=Nc1c(-c2ccccc2)n(O)[n+]([O-])c1-c1ccccc1 | -16.7% (inactive) | – |
| COc1cccc(CN2CC(C(=O)NCCN3CCOC3=O)CCC2=O)c1 (stereo unspecified) | -9.76% (inactive) | – |
| COC(=O)C1=CN(c2ccc(OC)cc2)C=C(C(=O)OC)C1c1ccc([N+](=O)[O-])cc1 | -9.75% (inactive) | – |
| Cc1ccc(Cn2nnc(C(=O)Nc3cccc(C)c3C)c2N)cc1 | -0.68% (inactive) | – |
| Cc1cccc(S(=O)(=O)Nc2ccc(-n3c(C)nc4ccccc4c3=O)cc2)c1 | -5.8% (inactive) | – |
| C=CCOc1ccc(S(C)(=O)=O)cc1 | 1.32% (inactive) | – |
| CSc1nc(Cl)c(Cc2ccc(OC(C)C)cc2)c(N(C)C)n1 | -2.55% (inactive) | – |
| COc1nc(SC)nc(Cl)c1Cc1ccc(OC(C)C)cc1 | -6.55% (inactive) | – |
| C=CCOc1ccc(Oc2cc(C)nc(SC)n2)nn1 | -6.11% (inactive) | – |
| CSc1nc(O)c(C(c2ccccc2)c2c(O)nc(SC)[nH]c2=O)c(=O)[nH]1 | -1.55% (inactive) | – |
| CSc1nc(O)c(C(c2ccc(C)cc2)c2c(O)nc(SC)[nH]c2=O)c(=O)[nH]1 | 5.27% (inactive) | 4.26% |
